According to PubChem BioAssay (NCI):
This is part of a sample that, as a whole, favours compounds with a hit. Of some 83,000 tested, about 20% had one in any assay.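 Growth was measured after 48 h exposure to one concentration of compound in 96-well plates. Values under 10 count as active.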 Active and inactive are the calls of the source.

Tests used:
Test in all cases: NCI-60 one-dose screen, 48 h (100 = growth as untreated, 0 = no growth, -100 = all killed)
Settings in all cases: 10 µM unless noted
[1] = test system: NCI-H23 lung
[2] = test system: NCI-H322M lung
[3] = test system: HOP-62 NSCLC
[4] = test system: NCI-H460 lung
[5] = test system: HOP-92 NSCLC
[6] = test system: NCI-H522 lung
[7] = test system: A549/ATCC NSCLC
[8] = test system: 786-0 renal
[9] = test system: DU-145 prostate
[10] = test system: K-562 leukemia
[11] = test system: MALME-3M melanoma
[12] = test system: MDA-MB-231 breast
[13] = test system: RXF 393 renal
[14] = test system: SF-268 CNS
[15] = test system: SF-295 CNS
[16] = test system: SF-539 CNS
[17] = test system: UACC-257 melanoma
[18] = test system: M14 melanoma
[19] = test system: HCT-15 colon
[20] = test system: COLO 205 colon

Measured: growth

Cc1cccc2c(=O)c3c(sc12)c(N1CCNCC1)nc1ccccc13
inactive: [1] 80.4% | [2] 74.5% | [3] 73.6% | [4] 80% | [5] 53.7% | [6] 82.6% | [7] 78.3% | [8] 78.1% | [9] 67.5% | [11] 98.6% | [12] 56.3% | [13] 72.2% | [14] 76.1% | [15] 93.5% | [16] 75.8% | [17] 96.6% | [18] 74% | [19] 25.9%
active: [10] -23%

O=C(O)c1cn(C2CC2)c2cc(N3CCN(C(=O)C[n+]4ccccc4)CC3)c(F)cc2c1=O
inactive: [1] 104% | [2] 105% | [3] 103% | [4] 106% | [5] 98.5% | [6] 93.4% | [7] 99.1% | [8] 98.5% | [20] 121% | [9] 102% | [11] 99.5% | [12] 105% | [14] 95.3% | [15] 101% | [16] 95.1% | [17] 101% | [18] 106% | [19] 102%

O=C(/C=C/c1ccc(C(F)(F)F)cc1)c1ccc(Nc2nc(NCCO)nc(N3CCOCC3)n2)cc1
active: [8] -2.96% | [10] 5.46% | [19] 7.59%
inactive: [1] 39.4% | [2] 40.5% | [3] 33% | [4] 11.7% | [5] 64% | [6] 45.6% | [7] 13.1% | [9] 13% | [11] 97% | [12] 46.7% | [13] 73.9% | [14] 36% | [15] 81.4% | [16] 50.6% | [17] 98.9% | [18] 37.5%

COc1ccc2sc3c(NCCCN)nc4ccccc4c3c(=O)c2c1
inactive: [1] 80.7% | [2] 68.9% | [3] 57.2% | [5] 33.9% | [6] 18.7% | [8] 42.3% | [11] 94.2% | [12] 25.3% | [13] 49.5% | [14] 57.6% | [15] 94.5% | [16] 74.1% | [17] 95.7% | [18] 18.9%
active: [4] -73.3% | [7] -44.8% | [9] -6.46% | [10] -56.9% | [19] -49%

COc1cc2c(cc1OC)C(=O)C(CC1CCN(C(=O)Nc3ccc(C)cc3)CC1)C2 (configuration not stated)
inactive: [1] 100% | [2] 95.7% | [3] 99.1% | [4] 97.3% | [5] 62.5% | [6] 87.8% | [7] 108% | [8] 101% | [20] 110% | [9] 104% | [11] 91.1% | [12] 76.7% | [14] 96.8% | [15] 96.5% | [16] 92.8% | [17] 119% | [18] 97.5% | [19] 94.5%

CC(C)CCOc1ccc(-c2n[nH]c(C(F)(F)F)c2-c2cncc(C#N)c2)c(O)c1
inactive: [2] 12.4% | [7] 10.4% | [8] 17.1% | [20] 49% | [9] 18% | [14] 21.9% | [16] 25.2% | [18] 22.5% | [19] 12%
active: [1] -0.157% | [3] 5.79% | [4] 3.48% | [5] -27.9% | [6] -6.89% | [11] -0.801% | [12] 1.43% | [15] 0.826% | [17] -14%

COc1cc(C2C(C#N)=C(N)OC3=C2C(=O)c2ccccc2C3=O)cc(OC)c1O (configuration not stated)
inactive: [1] 32.5% | [2] 47.7% | [3] 34.2% | [4] 12.7% | [5] 43.7% | [7] 52.3% | [8] 35.4% | [20] 44.6% | [9] 17.8% | [11] 54.7% | [12] 57.1% | [14] 42.2% | [15] 29.3% | [17] 55.9% | [18] 21.1% | [19] 23.6%
active: [6] -10.1% | [16] 0.132%

COc1cc(/C(C#N)=C/c2nc3c(N4CCOCC4)nc(Cl)nc3n2C)cc(OC)c1OC
inactive: [1] 18.2% | [2] 28.8% | [3] 25.1% | [6] 15.7% | [7] 19.5% | [11] 34.8% | [13] 25.7% | [14] 17.2% | [17] 66.2% | [18] 10.8%
active: [4] -3.75% | [5] -4.18% | [8] 6.45% | [9] 4.54% | [10] 4.64% | [12] 9.11% | [15] -15% | [16] -23.7% | [19] 8.94%

O=C1C(=O)c2c(ccc3ccccc23)-c2ccccc21
inactive: [2] 50.5% | [7] 24.1% | [20] 52% | [13] 22% | [15] 109%
active: [1] -48.4% | [3] 9.44% | [4] 3.58% | [5] -20.6% | [6] -77.4% | [8] -6.68% | [10] 8.29% | [11] -83.8% | [12] -7.61% | [14] 1.97% | [16] -53.5% | [17] -37.4% | [18] -44.6% | [19] -27.6%
